# Laboratory results reported in PMC5540273 (PLoS ONE, 2017).
# How the values were obtained:
# Details in all cases: concentration: 1 μM,replicates: in singlicate; n = 1
# [1] = test system: JAK1(JH2domain-pseudokinase)
# [2] = test system: JAK2(JH1domain-catalytic)
# [3] = test system: JAK3(JH1domain-catalytic)
# JNK1 = test system: T1, JNK1
# T1 construct: gene MAPK8
# JNK2 = test system: T2, JNK2
# T2 construct: gene MAPK9
# JNK3 = test system: T3, JNK3
# T3 construct: gene MAPK10
# KIT-autoinhibited = test system: KIT-autoinhibited
# KIT = test system: KIT
# LATS1 = test system: LATS1
# LATS2 = test system: LATS2
# LCK = test system: LCK
# LIMK1 = test system: LIMK1
# LIMK2 = test system: LIMK2
# LKB1 = test system: T4, LKB1
# T4 construct: gene STK11
# LOK = test system: T5, LOK
# T5 construct: gene STK10
# LRRK2 = test system: LRRK2
# LTK = test system: LTK
# LYN = test system: LYN
# LZK = test system: T6, LZK
# T6 construct: gene MAP3K13
# MAK = test system: MAK
# 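Note: KINOMEscan kinase panel screen.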
Compound,%Inh [1] [%],%Inh [2] [%],%Inh [3] [%],%Inh (JNK1) [%],%Inh (JNK2) [%],%Inh (JNK3) [%],%Inh (KIT-autoinhibited) [%],%Inh (KIT) [%],%Inh (LATS1) [%],%Inh (LATS2) [%],%Inh (LCK) [%],%Inh (LIMK1) [%],%Inh (LIMK2) [%],%Inh (LKB1) [%],%Inh (LOK) [%],%Inh (LRRK2) [%],%Inh (LTK) [%],%Inh (LYN) [%],%Inh (LZK) [%],%Inh (MAK) [%]
O=C(NCC1CC1)c1ccc(-c2cc(C(=O)NC3CC3)ccc2F)cc1 [GW810445],0,12,0,0,0,0,0,0,0,0,0,0,0,68,5,71,28,0,0,0
OCCn1cc(-c2cnc3nnn(Cc4ccc5ncccc5c4)c3n2)cn1,10,0,0,10,0,0,0,0,0,24,0,0,0,3,18,0,8,0,0,0
Nc1nccc(-c2ccc3c(N)n[nH]c3c2)n1 [GSK1034945],29,17,14,20,10,0,0,6,0,0,0,0,12,4,0,0,8,0,0,81
CS(=O)c1ccc(-c2coc3ccc(-c4n[nH]c(=O)o4)cc23)cc1 (centres unmarked),3,23,23,23,20,16,0,0,11,21,0,0,0,16,99.7,13,0,16,2,0
Cn1ccc2ncnc(Oc3ccc(NC(=O)Nc4cnn(C(C)(C)C)c4)c(Cl)c3)c21,0,11,15,2,10,0,35,99.8,100,2,71,1,8,9,99.9,0,12,71,0,0
Cc1ccc(C(=O)Nc2ccc(Oc3ccc4nc(NC(=O)C5CC5)cn4c3)c(F)c2)c(=O)n1-c1ccccc1,0,81,15,0,0,0,24,100,14,0,99.2,42,21,34,99.9,0,38,57,0,0
O=C(Nc1cccc(C(F)(F)F)c1)c1cccc(Oc2ccc3nccn3n2)c1,10,30,8,21,0,10,44,99.9,0,0,63,0,8,0,24,0,45,37,20,0
COc1cccc(C2=C(Nc3cccc(Cl)c3)C(=O)NC2=O)c1 [SB-341556],0,45,92.9,25,44,32,0,14,0,0,15,67,0,0,9,83,86,0,0,0
CC(C)S(=O)(=O)N1CCN(Cc2ccc3c(c2)nc(NC(=O)c2ccsc2)n3C[C@H](O)c2ccccc2)CC1 [GW635815],0,77,54,19,10,15,20,87,0,0,39,0,0,0,0,66,25,0,69,18
NC(=O)Nc1sc(-c2ccc(F)cc2)cc1C(N)=O [GW789449],100,99.1,96.1,55,0,20,48,65,2,0,32,3,24,0,22,0,35,0,0,0
